Results filed as inconclusive are left out. Entries that show only a call come without a potency. Values without a mark were called inactive. Activity calls are given as the source filed them. Calls follow the shape of the dose curve; as a rule, active = well fitted activation curve with a large enough effect; inconclusive = small, poorly fitted or top-dose-only effect; inactive = no such curve, though single readings can be large or run the other way.

This note sets out measurements from PubChem BioAssay AID624305 (National Center for Advancing Translational Sciences (NCATS), 2012).
Potency is read from the fitted curve at half-maximal effect.

This assay can be described thus: qHTS assay for re-activators of p53 using a Luc reporter: Hit Validation. Also: nearly all actives have a fitted effect of over 75% in size. To be noted: p53-responsive luciferase reporter cells, luminescence, H1299 line expressing heat-sensitive Ala138Val p53; series mostly up to 46.1 µM. A digest of the protocol: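 Hit confirmation with a 1:5 dilution series, at 37 deg C for 24 hrs, in H1299 cells co-expressing temperature-sensitive p53-A138V and p53-responsive luciferase. Nocodazole served as control; luminescence read after 10 min with detection reagent.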
As to `CCc1ccc(N=c2c([N+](=O)[O-])nn(-c3ccccc3)n2O)cc1`, the Potency was 9.2 µM (active).

For the compound `C/C(=N\N=c1/scc(C)n1Cc1ccco1)c1cccc([N+](=O)[O-])c1`, the Potency result was “inactive”.

For `O=C(Nc1nnc(-c2cccs2)o1)c1cccc(Oc2ccccc2)c1`, the Potency entry is “inactive”.

With `Oc1ccc(N=Cc2c(O)ccc3ccccc23)cc1`, the Potency result was “inactive”.

Consider `COCCn1c(SCC(=O)Nc2ccc(N3CCOCC3)cc2)nc2ccccc21`, for which the Potency result is “inactive”.

Regarding `CCc1ccc(NC(=O)c2cnn3ccccc23)cc1`, the Potency is 0.92 µM (active).

Turning to `Cc1ccc(S(=O)(=O)c2cn(CC(=O)Nc3ccccc3)c3ccc(F)cc3c2=O)cc1`, the Potency entry is “inactive”.

For the compound `Fc1ccccc1/C=C/c1ccc2ccccc2n1`, the Potency is 0.731 µM (active).

Regarding `CCCCn1c(SCC(=O)N2CCCC2=O)nc2cc(S(N)(=O)=O)ccc21`, the Potency result was “inactive”.

On to `CCOc1ccc(-n2c(SCc3nc(-c4cccs4)no3)nnc2-c2ccncc2)cc1`, for which the Potency entry is “inactive”.

On to `CCOc1ccc(N/C=C/C(=O)c2ccccc2)c([N+](=O)[O-])c1`, for which the Potency was 0.461 µM (active).

Regarding `COCC(C)NC(=O)C1CC(=O)N(c2ccc(C)cc2)C1` (stereo not drawn), the activation was -21.3% [at 9.22 µM].

In the case of `Cc1noc(C)c1COc1ccc(C(=O)NCCOc2ccccc2)cc1`, the Potency result was “inactive”.

With `COc1ccccc1-c1cc(C(=O)Nc2cc(C)on2)no1`, the Potency was 16.4 µM (active).

As to `CC(C)N1CCc2c(sc(NC(=S)NC(=O)c3ccccc3)c2C#N)C1`, the activation was 7.78% [at 9.22 µM].

For the compound `CC(=O)Oc1ccc(Cl)cc1/C=C/c1ccc2ccccc2n1`, the Potency is 4.61 µM (active).

Consider `O=C(O)c1ccc(N/N=C/c2ccc3ncccc3c2)cc1`, for which the Potency was 0.184 µM (active).

As for `O=C(COC(=O)c1ccc(-c2nnc(-c3ccccc3)o2)cc1)c1ccccc1`, the Potency was 2.91 µM (active).

With `COc1ccc(CC(=O)Nc2ccc(C(=O)Nc3ccccc3C(=O)O)cc2)cc1OC`, the Potency result was “inactive”.

Turning to `COc1cccc(C(=O)c2sc(NC(C)C)nc2N)c1`, the activation was 25.6% [at 9.22 µM].

For `COc1ccc(-c2cc(=O)c3ccccc3s2)cc1`, the Potency was 4.11 µM (active).

For `O=C(NNC1=C(C(=O)C(F)(F)F)CCC1)c1cccc(O)c1`, the Potency result is “inactive”.

Turning to `O=C(CC1SC(N2CCCC2)=NC1=O)Nc1ccc(C(=O)Nc2ncccc2O)cc1` (stereo not drawn), the Potency is 16.4 µM (active).

In the case of `Cc1ccc(NC(=S)NCC2CCCO2)c(OC(F)F)c1` (stereo not drawn), the Potency entry is “inactive”.

Regarding `Cc1cccc(Nc2nc(N3CCOCC3)nc(N3CCOCC3)n2)c1`, the Potency entry is “inactive”.

Consider `O=C(CSc1nnc(-c2ccc(F)cc2)c2ccccc12)Nc1ccccc1`, for which the Potency result was “inactive”.

On to `COc1cc(CNC2CCCCCCC2)c(Br)cc1OCCO`, for which the Potency entry is “inactive”.

Turning to `Cc1nc2cc(-c3ccccc3)nn2c(N)c1-c1ccccc1`, the Potency was 0.411 µM (active).

Take `CCOCC(=O)Nc1nc2ccc(OCC)cc2s1`: the Potency was 16.4 µM (active).

Regarding `COc1ccc(CCNC2CCC(c3ccccc3)CC2)cc1` (stereo not drawn), the Potency entry was “inactive”.

For the compound `COc1ccccc1NC(CC(=O)c1ccccc1)C(=O)OCC(=O)c1ccc(C)cc1` (stereo not drawn), the Potency was 0.206 µM (active).

Turning to `Cc1ccnc(NC(=O)c2sc3cc(Cl)ccc3c2Cl)c1`, the Potency was 2.91 µM (active).

`CN(C)c1ccc(NC(=O)CCCc2ccccc2)cc1`: the Potency was 1.46 µM (active).

Turning to `Cc1cc(Oc2ccccc2)nc(-c2ccccc2O)n1`, the Potency entry is “inactive”.

As for `COCCCN=C(c1ccco1)n1c(=S)nc(-c2ccco2)n(CCCOC)c1=S`, the Potency entry was “inactive”.

`COc1ccc2cc3c(N)nn(C(=O)c4ccc(Cl)c([N+](=O)[O-])c4)c3nc2c1`: the Potency entry is “inactive”.

In the case of `O=C(NCCCNC1CCCCC1)c1ccc(/C=N/O)nc1`, the Potency result is “inactive”.

As to `CC(OC(=O)c1cccc([N+](=O)[O-])c1)C(=O)N1CCc2ccccc21` (stereo not drawn), the Potency result was “inactive”.
